# Source: PubChem (National Center for Advancing Translational Sciences (NCATS))
# A selection: hits, their analogues and other compounds. The true share with any hit is near 19%.
# TDP1 cell CPT: DT40-hTDP1 cell growth loss with CPT. 420,000 compounds, 12% hits. chicken DT40 Tdp1-/-;hTDP1 cells + 20 nM CPT, ATP luminescence, 48 h. Potency, µM (top dose mostly 46.2 µM), for inactives: top-dose activity change, negative = growth inhibition, actives largely listed as inhibitors; further: potency means the concentration at half of the fitted maximal effect; nearly all actives have a fitted effect of over 55% in size
#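 Chicken DT40 Tdp1-/- cells stably complemented with human TDP1 were seeded at 400 cells/well in medium containing 20 nM camptothecin, exposed to pin-transferred compounds, and grown at 37 °C for at least 48 hr. Viability was read as ATP luminescence.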
# TDP1 cell noCPT: qHTS for Inhibitors of human tyrosyl-DNA phosphodiesterase 1 (TDP1): qHTS in cells in absence of CPT | AID 686978, 2013 | Potency, µM (series often up to 46.2 µM), inactives show at the highest dose activity change, negative = growth inhibition, actives largely listed as inhibitors | 420,000 compounds, 15% hits | DT40 Tdp1-/- hTDP1 cells, no CPT, ATP luminescence, 48 h; further: potency means the concentration at half of the fitted maximal effect; nearly all actives have a fitted effect of over 55% in size
#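 Growth kinetics read by CellTiter-Glo luminescence after ≥48 hr at 37 °C. Cells: DT40 Tdp1-/- stably carrying human TDP1, 400 per well, compound exposure in the absence of CPT (DMSO vehicle).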
# HT1080 IDH1KD tx: toxicity to HT-1080 IDH1 knockdown cells (counter line); AID 686971; HT-1080 IDH1 knockdown viability, ATP luminescence, 48 h; Potency, µM (top dose mostly 46.1 µM), inactives show at the top dose activity, negative = toxicity, most hits filed as cytotoxic; 360,000 compounds, 2% hits;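 further: potency means the concentration at half of the fitted maximal effect; 0% = DMSO wells and -100% = cell-free medium wells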
#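 Viability of IDH1-knockdown HT-1080 fibrosarcoma cells was assessed by CellTiter-Glo after 48 h at 37 °C with titrated compound; concentration-effect curves were classified by fit quality and response size.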
# HT1080NT lethal: kills 2HG-producing HT-1080-NT fibrosarcoma cells. Potency, µM (top dose mostly 46.1 µM), for inactives: at the highest dose activity, negative = less viability, actives largely listed as cytotoxic. 360,000 compounds, 1.6% hits. HT-1080-NT fibrosarcoma viability, CellTiter-Glo ATP luminescence, 48 h;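 further: NT is the 2HG producing partner of a matched IDH1 knockdown line; potency means the concentration at half of the fitted maximal effect; 0% = DMSO-treated cells and -100% = media-only wells without cells; nearly all actives have a fitted effect of over 55% in size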
#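 750 cells/well, RPMI + 5% FBS; 2 h settle, compound pin-transfer, 48 h at 37 degrees C. CellTiter-Glo 10 min RT, luminescence. Normalized to DMSO and media-only wells.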
# IL1B secr inh: blocks inflammasome-driven IL-1 beta release; 360,000 compounds, 4.7% hits; AID 743279; activity change, % at 57.5 µM; THP-1 LPS/ATP IL-1B secretion, AlphaLISA, 16 h; stronger effect = lower value; in the data active means activity change below about -50%; inconclusive means mostly about -30% to -49%
#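 THP-1 cells pretreated 1 hr with compounds (up to 57.5 uM final), then stimulated with LPS (250 ng/mL final) plus ATP (1.25 mM final); secreted IL-1B measured by AlphaLISA after 16 hr, decreased signal indicating inhibition.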
# * marks the source's active call; other numbers are inactive results; ? = inconclusive; . = not tested or not shown. Unless noted, the call rests on the fitted dose curve; in most records, active means well fitted curve in the direction sought with a large enough effect; inconclusive means small, poorly fitted or top-dose-only effect, or another doubt; inactive means no such curve, though single readings can be large; an effect the other way counts as inactive or inconclusive. Unless noted, on the % scale 0 is the no-effect control and ±100 the full control effect.
SMILES,TDP1 cell CPT,TDP1 cell noCPT,HT1080 IDH1KD tx,HT1080NT lethal,IL1B secr inh
c1ccc(-c2ncc(-c3ccn[nH]3)s2)cc1,5.0%,?,13.5%,1.4%,?
O=C(CSc1nc2ccc([N+](=O)[O-])cc2[nH]1)NC1CCCCC1,?,25.9µM*,?,?,0.0
C/C(=N\NC(=O)c1ccc(COc2ccccc2)cc1)c1ccncc1,5.8%,-2.9%,-18.2%,?,0.0
COc1cccc(C(=O)Nc2cccc3ccccc23)c1,?,?,2.7%,0.8%,-2.9
CC(=O)c1ccc(NC(=O)C2CCN(S(=O)(=O)c3ccc4c(c3)CCCN4C(=O)C3CCC3)CC2)cc1,11.6µM*,?,.,.,.
CC(=O)N1CCCc2cc(S(=O)(=O)N3CCC(C(=O)NCCC(C)C)CC3)ccc21,8.8%,-7.2%,.,.,.
COc1ccc(Br)cc1CNC(=O)c1cc2ccccn2n1,16.4µM*,?,.,.,.
Cc1[nH]nc(Nc2ccc(Br)cc2)c1[N+](=O)[O-],20.6µM*,18.4µM*,-2.8%,-0.3%,-9.7
CCOC(=O)C1(Cc2ccccc2C)CCCN(C(=O)CCc2cccnc2)C1 (centres undefined),16.4µM*,?,4.8%,1.6%,12.7
CN(C)c1cccc(C(=O)OCC(=O)NC2CCCC2)c1,3.5%,-2.8%,-0.3%,-3.2%,-2.8
CCCOc1ccc(C2c3c(-c4ccccc4O)n[nH]c3C(=O)N2CCCOCC)cc1OCC (centres undefined),23.1µM*,?,.,.,.
CC(=O)Nc1ccc(C(=O)N/N=C/c2cc(Br)cc(Br)c2O)cc1,11.6µM*,10.3µM*,?,?,126.0
Cc1nn(C)cc1C(C)NCc1c(C(=O)N2CCCCCCC2)nc2ccc(Cl)cn12 (centres undefined),-2.6%,-22.6%,2.4%,9.4%,3.8
O=C(c1cccc(S(=O)(=O)N2CCOCC2)c1)N(CCc1ccccc1)Cc1ccccc1,?,?,1.1%,-2.0%,-14.8
C(=C\c1ccnc2ccccc12)/c1ccc(N2CCN(c3ccc(/C=C/c4ccnc5ccccc45)cc3)CC2)cc1,5.01µM*,6.31µM*,.,.,.
CCCCCCc1cc2cc(S(=O)(=O)c3ccc(F)c(Cl)c3)c(=O)oc2cc1O,5.8µM*,7.31µM*,?,16.4µM*,-51.2*
O=C(NCCN1CCC(n2c(=O)[nH]c3ccccc32)CC1)c1ccc(Cl)c(Cl)c1,?,18.4µM*,?,20.6µM*,.
O=C(c1cc(=O)c2ccccc2o1)N1CCCc2ccccc21,1.6%,5.2%,-3.4%,-12.3%,22.1
CC(C)(C)OC(=O)NCCCC[C@H](NC(=O)c1nc[nH]c1C(=O)N1CCc2ccccc2C1)C(=O)OC(C)(C)C,25.9µM*,20.6µM*,-15.4%,-6.7%,?
CCOC(=O)C1CCN(C(=O)Cn2c(-c3cccs3)cc3cc(Cl)ccc32)CC1,14.6µM*,20.6µM*,.,.,.
Cc1ccc(CNC(=O)c2cc(=O)c3cc(C)ccc3o2)cc1,-11.2%,-18.2%,-3.3%,1.3%,7.8
CCOC(=O)[C@]12CCC=C1N(Cc1ccco1)C(=O)[C@H](CC(=O)NCc1cccs1)C2,-8.8%,-5.4%,1.6%,21.9%,7.0
Cc1ccc(C(=O)N(CCc2ccccc2)Cc2ccccc2)cc1S(=O)(=O)N1CCOCC1,14.6µM*,23.1µM*,-5.1%,-23.1%,-21.6
O=C(NCCc1ccc(Cl)cc1)c1ccc2c(c1)N(Cc1ccccc1)C(=O)CS2,16.4µM*,18.4µM*,.,.,.
CCCCc1c(C)c(C#N)c2nc3ccccc3n2c1Nc1c(C)n(C)n(-c2ccccc2)c1=O,23.1µM*,16.4µM*,-23.1%,-13.8%,-12.9
O=C(NC1CCCCC1)C(C1CC1)n1c(=O)c(-c2ccccc2)nc2ccccc21 (centres undefined),?,16.4µM*,?,-26.5%,-10.2
Cc1cccc(C(=O)Nc2ccc3ccccc3c2)c1,-1.2%,?,-11.2%,-17.7%,-22.3
